Experimental findings from PubChem BioAssay (NCATS) are described below.

Structures are written as SMILES. Records with an inconclusive call do not appear. Calls of active or inactive are those of the source. The call rests on the fitted dose curve; in most records, active means well fitted curve in the direction sought with a large enough effect; inconclusive means small, poorly fitted or top-dose-only effect, or another doubt; inactive means no such curve, though single readings can be large; an effect the other way counts as inactive or inconclusive.

Experiment [1] can be described thus: Quantitative High-Throughput drug screen in 47 multiple myeloma cell lines against the NCATS MIPE library collection: MOLP8_DSMZ cell viability assay (AID 1918977). Further: nearly all actives have a fitted effect of over 45% in size. The method in brief:
(§1)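 Plated at 500 cells per well, myeloma lines received MIPE 4.0 compounds by pin tool. Following 48 h culture at 37 °C, CellTiter-Glo luminescence gave viability relative to DMSO and media-only controls.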

Experiment [2] can be described thus: Quantitative High-Throughput drug screen in 47 multiple myeloma cell lines against the NCATS MIPE library collection: NCIH929_DSMZ cell viability assay (AID 1918978). Further: nearly all actives have a fitted effect of over 35% in size. The method in brief:
as §1

Experiment [3] in a line: Quantitative High-Throughput drug screen in 47 multiple myeloma cell lines against the NCATS MIPE library collection: MM1S_ATCC cell viability assay (AID 1918980). Further: nearly all actives have a fitted effect of over 45% in size. The method in brief: as §1
Experiment [4] in a line: Quantitative High-Throughput drug screen in 47 multiple myeloma cell lines against the NCATS MIPE library collection: MM1R_ATCC cell viability assay (AID 1918981). Further: nearly all actives have a fitted effect of over 35% in size. The method in brief:
as §1

Experiment [5] can be described thus: Quantitative High-Throughput drug screen in 47 multiple myeloma cell lines against the NCATS MIPE library collection: OCIMY1_PLB cell viability assay (AID 1918979). Further: nearly all actives have a fitted effect of over 35% in size. On viability: series mostly up to about 46 µM. The method in brief:
as §1

Experiment [6] can be described thus: Quantitative High-Throughput drug screen in 47 multiple myeloma cell lines against the NCATS MIPE library collection: MMM1_PLB cell viability assay (AID 1918976). Further: nearly all actives have a fitted effect of over 35% in size. The method in brief: as §1
Experiment [7] is described as follows: Quantitative High-Throughput drug screen in 47 multiple myeloma cell lines against the NCATS MIPE library collection: KMS26_JCRB cell viability assay (AID 1918975). Further: nearly all actives have a fitted effect of over 45% in size. The method in brief: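 qHTS of the MIPE 4.0 collection: 500 myeloma cells/well, 48 h drug exposure at 37C in 5% CO2, then CellTiter-Glo for 5 min at room temperature before luminescence reading.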
Potency means the concentration at half of the fitted maximal effect.

Consider `Cc1ccc(S(=O)(=O)OCC(=O)Nc2ccc(C(=O)O)c(O)c2)cc1`, for which, in experiment [1], the Potency result is “inactive”. In addition, the Potency in experiment [2] is 7.43 µM (active).
`CNc1nc(-c2ccc3c(N)n[nH]c3c2)cc(N2C[C@@H](C(=O)NC3CCCCC3)CC[C@@H]2C)n1`: the Potency in experiment [3] is 16.6 µM (active); in experiment [4], 18.7 µM (active).
As for `C[C@]12CC[C@@H]3c4ccc(O)cc4CC[C@H]3[C@H]1[C@@H](O)[C@@H](O)[C@H]2O`, the Potency result in experiment [2] and in experiment [5] was “inactive” each time. Moreover, the Potency in experiment [3] was 26.4 µM (active).
`COc1cc2c(cc1Cc1cccc(Cl)c1F)c(=O)c(C(=O)O)cn2[C@H](CO)C(C)C`: the figures for the Potency in experiment [6], in experiment [1] and in experiment [3] were 16.6 µM (active), 13.2 µM (active) and 16.6 µM (active), respectively.
As to `Cc1ccccc1C(C(=O)NC1CCCCC1)N(C(=O)CNc1ccc(C#N)cc1)c1cccc(F)c1` (stereo not drawn), the Potency entry in experiment [2], in experiment [5] and in experiment [3] was “inactive” each time.
For `O=C(Nc1ccccc1)Nc1ccc(-c2ccc(C(=O)[C@H]3CCC[C@H]3C(=O)O)cc2)cc1`, the Potency entry in experiment [2] and in experiment [5] was “inactive” in each case. For the same molecule, in experiment [3], the Potency is 26.4 µM (active).
For the molecule `CC(C)C[C@H](NC(=O)c1cc2ccccc2s1)C(=O)N1CCN(C(=O)[C@H](CO)NS(=O)(=O)c2ccc(Cl)cc2Cl)CC1`, the Potency in experiment [6] is 18.7 µM (active); in experiment [2], 26.4 µM (active); in experiment [3], 23.5 µM (active); in experiment [4] it was 18.7 µM (active).
On to `CN[C@@H]1[C@@H](O)[C@@H](O[C@@H]2[C@@H](O)[C@H](O[C@H]3O[C@H](CN)[C@@H](O)[C@H](O)[C@@H]3O)[C@@H](N)C[C@@H]2NC(=O)[C@@H](O)CN)OC[C@]1(C)O`, for which the Potency in experiment [6] was 5.26 µM (active). For the same molecule, the Potency result in experiment [2], in experiment [5] and in experiment [4] was “inactive” each time.
For `O=C1Nc2ccc(I)cc2C1=Cc1cc(Br)c(O)c(Br)c1`, the Potency in experiment [7] was 16.6 µM (active). The Potency result in experiment [5] and in experiment [4] was “inactive” throughout.
For the molecule `c1ccc(CNc2nc(N3CCOc4ccccc43)nc3c2CCCC3)cc1`, the Potency result in experiment [1], in experiment [2] and in experiment [4] was “inactive” throughout.
As to `C[C@H]1O[C@@H](n2cc(F)c(=O)[nH]c2=O)[C@H](O)[C@H]1O`, the Potency entry in experiment [2] and in experiment [5] was “inactive” throughout. The Potency in experiment [4] is 14.8 µM (active).
For `Cc1ccc(C(=O)N(CCCN)[C@@H](c2nc3cc(Cl)ccc3c(=O)n2Cc2ccccc2)C(C)C)cc1`, the Potency in experiment [6] is 26.4 µM (active); in experiment [2], 8.33 µM (active).
As for `C[C@@H]1[C@H](O)[C@@H](C)C=CC=CC=CC=CC=CC=CC=C[C@H](O[C@@H]2O[C@H](C)[C@H](O)[C@H](N)[C@@H]2O)C[C@@H]2O[C@](O)(C[C@@H](O)C[C@@H](O)[C@H](O)CC[C@@H](O)C[C@@H](O)CC(=O)O[C@H]1C)C[C@H](O)[C@@H]2C(=O)O`, in experiment [2], the Potency entry is “inactive”. Besides, the Potency in experiment [3] is 0.833 µM (active); in experiment [4] it was 16.6 µM (active).
`CC(=O)O[C@]1(C(C)=O)CC[C@H]2[C@@H]3C=C(Cl)C4=CC(=O)[C@@H]5C[C@H]5[C@]4(C)[C@@H]3CC[C@@]21C`: the Potency in experiment [2] was 9.35 µM (active); in experiment [3], 7.43 µM (active). In addition, the Potency entry in experiment [5] was “inactive”.
As for `CCCCc1ccc(NS(=O)(=O)c2ccc(C)c(C(=O)N3CCN(c4cccc(C)c4C)CC3)c2)cc1`, the Potency in experiment [6] was 18.7 µM (active); in experiment [3], 14.8 µM (active).
For `C[C@@H](NC(=O)c1ncnc(N)c1Cl)c1ncc(C(=O)Nc2cc(C(F)(F)F)c(Cl)cn2)s1`, the Potency in experiment [5] was 2.96 µM (active); in experiment [3] it was 16.6 µM (active); in experiment [4] it was 18.7 µM (active).
As to `Cc1c(C(=O)Nc2ccc(N3C[C@@H](C)O[C@@H](C)C3)nc2)cccc1-c1ccc(OC(F)(F)F)cc1`, the results for the Potency in experiment [6], in experiment [1] and in experiment [3] were 11.8 µM (active), 13.2 µM (active) and 14.8 µM (active), respectively.
With `CN(C)CCOc1cc(-c2cn[nH]c2)ccc1NC(=O)C1COc2ccccc2O1` (stereo not drawn), the Potency entry in experiment [1] and in experiment [5] was “inactive” in each case. The Potency in experiment [2] was 18.7 µM (active); in experiment [4], 13.2 µM (active).
With `O=C1C(c2c(O)[nH]c3ccccc23)=Nc2ccccc21`, the values for the Potency in experiment [6], in experiment [3] and in experiment [4] were 2.09 µM (active), 0.118 µM (active) and 1.48 µM (active), respectively. In experiment [5], the Potency entry is “inactive”.
In the case of `COc1nccc(-c2c(-c3ccc(F)cc3)ncn2C2CCC(O)CC2)n1` (stereo not drawn), the Potency is 4.69 µM (active) in experiment [3] and 18.7 µM (active) in experiment [4].
Take `COC(=O)[C@H](c1ccccc1Cl)N1CCc2sccc2C1`: the Potency result in experiment [5] and in experiment [4] was “inactive” in each case.
As for `C=CC(=O)Nc1cccc(Sc2nc(Nc3ccc(N4CCN(C)CC4)cc3)ncc2Cl)c1`, in experiment [3], the Potency was 18.7 µM (active).
Take `COc1cc2nccc(Oc3ccc(NC(=O)Nc4cc(C)on4)c(Cl)c3)c2cc1OC`: the Potency is 23.5 µM (active) in experiment [6] and 6.62 µM (active) in experiment [3].
In the case of `CO[C@H]1C=CO[C@@]2(C)Oc3c(C)c(O)c4c(O)c(c(C=NN5CCN(C)CC5)c(O)c4c3C2=O)NC(=O)C(C)=CC=C[C@H](C)[C@H](O)[C@@H](C)[C@@H](O)[C@@H](C)[C@H](OC(C)=O)[C@H]1C`, the Potency entry in experiment [2] and in experiment [3] was “inactive” in each case. Further, the Potency in experiment [4] was 0.533 µM (active).
In the case of `Cc1ccc(C(=O)N(CCCN)[C@@H](c2oc3cc(Cl)ccc3c(=O)c2Cc2ccccc2)C(C)C)cc1`, the Potency in experiment [6] is 23.5 µM (active); in experiment [2], 8.33 µM (active).
As to `Cc1ccc2c(c1)c1c(n2CCc2ccc(C)nc2)CCN(C)C1`, the Potency result in experiment [7], in experiment [2], in experiment [3] and in experiment [4] was “inactive” each time.
As for `Cc1ccc(NC(=O)c2cccc(N(C)C)c2)cc1NC(=O)c1ccc(O)cc1`, the Potency in experiment [2] is 0.118 µM (active); in experiment [3], 0.418 µM (active); in experiment [4], 4.18 µM (active). Moreover, in experiment [5], the Potency entry is “inactive”.
For the molecule `CN(C)c1ccccc1CN1CCCN(Cc2ccccc2N(C)C)C1c1ccncc1`, the values for the Potency in experiment [6], in experiment [1] and in experiment [4] were 16.6 µM (active), 18.7 µM (active) and 18.7 µM (active), respectively.
With `COc1cc(Cl)cn2c(-c3cccc(NC4CNC4)n3)cnc12`, the results for the Potency in experiment [6] and in experiment [4] were 20.9 µM (active) and 16.6 µM (active), respectively.
As to `Cc1cnc(-c2cc(N3CCN(C(=O)CCS(C)(=O)=O)CC3)ncc2Cl)c(C)c1`, the Potency in experiment [4] is 18.7 µM (active).
